Measured values published in PubChem BioAssay.
Calls of active or inactive are those of the source.

How the values were obtained:
[1] = binders of probe aFSTL3 on microarray, primary screen, stem cell growth factor project, biochemical, small-molecule microarray, fluorescence 635/667 (AID 1064); details: higher = more signal;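 note: measures binding of the biotinylated anti-FSTL3 antibody to printed compounds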
[2] = binders from COS7 lysate, DM2A8 probe, primary screen, torsin A project, cell lysate, small-molecule microarray, fluorescence 635/667 (AID 1065); details: higher = more signal, COS7 lysate expressing mutant human TOR1A
[3] = binders of probe aFGF2 on microarray, primary screen, stem cell growth factor project, biochemical, small-molecule microarray, fluorescence 635/667 (AID 1067); details: higher = more signal;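 note: measures binding of biotinylated aFGF2 protein to printed compounds on slides; z-score merges feature fluorescence and signal-to-noise across triplicate slides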
[4] = binders of probe aFGF10 on microarray, primary screen, stem cell growth factor project, biochemical, small-molecule microarray, fluorescence 635/667 (AID 1071); details: higher = more signal;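 note: score merges 667 nm spot intensity and signal to noise from triplicate slides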
[5] = molecular target: Neurogenic locus notch homolog protein 2 (Homo sapiens) (UniProt Q04721); assay: Notch2 binders on small-molecule microarrays, primary screen, biochemical, small-molecule microarray, 635 nm fluorescence, stem cell growth factors (AID 1073); details: Notch2 binding, higher = more signal
[6] = molecular target: Pro-neuregulin-1, membrane-bound isoform (Homo sapiens) (UniProt Q02297); assay: NRG1 binders on small-molecule microarrays, primary screen, psychiatric disease protein project, biochemical, small-molecule microarray, fluorescence 635/667 (AID 1075); details: NRG1 binding, 635 nm fluorescence, higher = more signal;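 note: score combines 667 nm spot fluorescence with signal to noise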
Chain of Pro-neuregulin-1, membrane-bound isoform (Homo sapiens) (Q02297 whole entry, looked up, the tested form may be a part, canonical isoform): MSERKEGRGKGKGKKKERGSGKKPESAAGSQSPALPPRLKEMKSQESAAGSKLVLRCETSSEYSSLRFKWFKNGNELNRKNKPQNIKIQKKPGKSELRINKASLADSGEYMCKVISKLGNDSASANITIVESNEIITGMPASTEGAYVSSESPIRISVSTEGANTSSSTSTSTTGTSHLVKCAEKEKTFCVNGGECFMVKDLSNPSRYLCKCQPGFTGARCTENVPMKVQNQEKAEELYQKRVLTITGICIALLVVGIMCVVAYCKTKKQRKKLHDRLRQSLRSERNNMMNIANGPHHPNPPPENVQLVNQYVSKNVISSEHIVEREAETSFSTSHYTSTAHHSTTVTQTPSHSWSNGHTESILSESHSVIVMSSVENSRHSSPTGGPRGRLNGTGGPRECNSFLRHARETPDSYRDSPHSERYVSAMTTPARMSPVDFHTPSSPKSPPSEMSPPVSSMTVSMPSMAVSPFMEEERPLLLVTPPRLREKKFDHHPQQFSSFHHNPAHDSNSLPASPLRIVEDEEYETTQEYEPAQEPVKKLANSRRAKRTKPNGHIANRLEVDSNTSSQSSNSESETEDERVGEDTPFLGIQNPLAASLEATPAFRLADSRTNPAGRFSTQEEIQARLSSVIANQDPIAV

[7] = tested on: Neuregulin-1 EGF-like domain; assay: binders of neuregulin-1 EGF-like domain, primary screen, biochemical, small-molecule microarray, 635 nm fluorescence (AID 1081); details: small-molecule microarray binding, higher = more signal;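 note: binding of the protein to compounds printed on small-molecule microarray slides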
[8] = FRG1 promoter luciferase signal modulators, primary screen, FRG1 inhibition for FSHD, cell-based, C2C12 myotubes, firefly/Renilla luciferase, luminescence (AID 1084); details: higher = more signal, called active from +8 up or from −8 down
[9] = binders of probe aFST on microarray, primary screen, stem cell growth factor project, biochemical, small-molecule microarray, fluorescence 635/667 (AID 1086); details: higher = more signal;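 note: score merges 667 nm fluorescence with signal-to-noise of each printed compound spot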
[10] = binders of probe aHhip on microarray, primary screen, stem cell growth factor project, biochemical, small-molecule microarray, fluorescence 635/667 (AID 1087); details: higher = more signal;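 note: score merges spot fluorescence at 667nm with spot signal to noise ratio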
[11] = tested on: PRMT1 (protein arginine N-methyltransferase 1); assay: PRMT1 binders on small-molecule microarrays, primary screen, biochemical, small-molecule microarray, 635 nm fluorescence (AID 1088); details: small-molecule microarray binding, higher = more signal;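 note: binding of Prmt1 protein to compounds spotted on small-molecule microarray slides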
[12] = yeast growth modulation, basal conditions, primary screen, YJM789 clinical isolate, OD600, 24 h (AID 1089);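 note: growth of clinical yeast isolate S. cerevisiae YJM 789 seeded 1000 cells per well; test concentration not given here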; details: S. cerevisiae YJM789 growth, higher = more signal, called active from +8 up or from −8 down
[13] = fission yeast growth modulation, primary screen, strain 972, OD600, 24 h, no modulator (AID 1090);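 note: basal condition with compound alone and no growth modifier present; test concentration not given here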; details: S. pombe 972 growth, higher = more signal, called active from +8 up or from −8 down
[14] = S. cerevisiae growth modulation with rapamycin, primary screen, strain BY4716, OD600, 96 h (AID 1091); details: higher = more signal, called active from +8 up or from −8 down; note: test concentration not given here
[15] = molecular target: Torsin-1A-interacting protein 2 (Homo sapiens) (UniProt Q8NFQ8); assay: LULL1 binders on small-molecule microarray, primary screen, cell lysate, human LULL1 lysate, 635/667 nm fluorescence (AID 1092); details: hLULL1 lysate binding, 635 nm fluorescence, higher = more signal;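 note: probe is lysate of COS7 cells overexpressing human LULL1; score merges per-feature 667 nm fluorescence with signal-to-noise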
Chain of Torsin-1A-interacting protein 2 (Homo sapiens) (Q8NFQ8 whole entry, looked up): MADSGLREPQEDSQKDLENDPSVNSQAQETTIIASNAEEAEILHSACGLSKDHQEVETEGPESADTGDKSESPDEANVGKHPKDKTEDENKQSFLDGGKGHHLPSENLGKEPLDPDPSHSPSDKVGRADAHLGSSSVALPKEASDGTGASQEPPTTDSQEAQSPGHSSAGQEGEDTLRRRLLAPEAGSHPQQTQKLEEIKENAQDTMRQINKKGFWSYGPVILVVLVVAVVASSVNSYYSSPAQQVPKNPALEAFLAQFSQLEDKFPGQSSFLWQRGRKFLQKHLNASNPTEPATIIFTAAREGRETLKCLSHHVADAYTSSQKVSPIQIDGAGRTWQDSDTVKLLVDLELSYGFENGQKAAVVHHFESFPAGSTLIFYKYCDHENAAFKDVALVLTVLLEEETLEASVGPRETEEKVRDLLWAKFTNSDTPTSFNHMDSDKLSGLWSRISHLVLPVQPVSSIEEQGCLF

[16] = E. coli growth modulation, two-sided OD650, primary screen, E. coli filamentation project, strain DRC41, 24 h (AID 1093); details: OD650, 24 h, higher = more signal, called active from +8 up or from −8 down;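 note: MC1000 strain lacking acrAB efflux and sulA so SOS filamentation is blocked; test concentration not given here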
[17] = small-molecule microarray binders of probe aLefty2, primary screen, biochemical, biotinylated probe, 635/667 nm fluorescence (AID 1094); details: higher = more signal;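 note: score merges spot fluorescence near 667 nm with spot signal-to-noise ratio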
[18] = tested on: Noggin (protein binding on small-molecule microarray); assay: Noggin binders on small-molecule microarray, primary screen, biochemical, 635/667 nm fluorescence (AID 1095); details: 635 nm fluorescence, higher = more signal;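 note: score merges 667 nm feature fluorescence with signal to noise over triplicate slides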
[19] = molecular target: Neurogenic locus notch homolog protein 3 (Homo sapiens) (UniProt Q9UM47); assay: NOTCH3 binders on small-molecule microarray, primary screen, biochemical, 635/667 nm fluorescence (AID 1096); details: NOTCH3 binding, 635 nm fluorescence, higher = more signal
Chain of Neurogenic locus notch homolog protein 3 (Homo sapiens) (Q9UM47 whole entry, looked up): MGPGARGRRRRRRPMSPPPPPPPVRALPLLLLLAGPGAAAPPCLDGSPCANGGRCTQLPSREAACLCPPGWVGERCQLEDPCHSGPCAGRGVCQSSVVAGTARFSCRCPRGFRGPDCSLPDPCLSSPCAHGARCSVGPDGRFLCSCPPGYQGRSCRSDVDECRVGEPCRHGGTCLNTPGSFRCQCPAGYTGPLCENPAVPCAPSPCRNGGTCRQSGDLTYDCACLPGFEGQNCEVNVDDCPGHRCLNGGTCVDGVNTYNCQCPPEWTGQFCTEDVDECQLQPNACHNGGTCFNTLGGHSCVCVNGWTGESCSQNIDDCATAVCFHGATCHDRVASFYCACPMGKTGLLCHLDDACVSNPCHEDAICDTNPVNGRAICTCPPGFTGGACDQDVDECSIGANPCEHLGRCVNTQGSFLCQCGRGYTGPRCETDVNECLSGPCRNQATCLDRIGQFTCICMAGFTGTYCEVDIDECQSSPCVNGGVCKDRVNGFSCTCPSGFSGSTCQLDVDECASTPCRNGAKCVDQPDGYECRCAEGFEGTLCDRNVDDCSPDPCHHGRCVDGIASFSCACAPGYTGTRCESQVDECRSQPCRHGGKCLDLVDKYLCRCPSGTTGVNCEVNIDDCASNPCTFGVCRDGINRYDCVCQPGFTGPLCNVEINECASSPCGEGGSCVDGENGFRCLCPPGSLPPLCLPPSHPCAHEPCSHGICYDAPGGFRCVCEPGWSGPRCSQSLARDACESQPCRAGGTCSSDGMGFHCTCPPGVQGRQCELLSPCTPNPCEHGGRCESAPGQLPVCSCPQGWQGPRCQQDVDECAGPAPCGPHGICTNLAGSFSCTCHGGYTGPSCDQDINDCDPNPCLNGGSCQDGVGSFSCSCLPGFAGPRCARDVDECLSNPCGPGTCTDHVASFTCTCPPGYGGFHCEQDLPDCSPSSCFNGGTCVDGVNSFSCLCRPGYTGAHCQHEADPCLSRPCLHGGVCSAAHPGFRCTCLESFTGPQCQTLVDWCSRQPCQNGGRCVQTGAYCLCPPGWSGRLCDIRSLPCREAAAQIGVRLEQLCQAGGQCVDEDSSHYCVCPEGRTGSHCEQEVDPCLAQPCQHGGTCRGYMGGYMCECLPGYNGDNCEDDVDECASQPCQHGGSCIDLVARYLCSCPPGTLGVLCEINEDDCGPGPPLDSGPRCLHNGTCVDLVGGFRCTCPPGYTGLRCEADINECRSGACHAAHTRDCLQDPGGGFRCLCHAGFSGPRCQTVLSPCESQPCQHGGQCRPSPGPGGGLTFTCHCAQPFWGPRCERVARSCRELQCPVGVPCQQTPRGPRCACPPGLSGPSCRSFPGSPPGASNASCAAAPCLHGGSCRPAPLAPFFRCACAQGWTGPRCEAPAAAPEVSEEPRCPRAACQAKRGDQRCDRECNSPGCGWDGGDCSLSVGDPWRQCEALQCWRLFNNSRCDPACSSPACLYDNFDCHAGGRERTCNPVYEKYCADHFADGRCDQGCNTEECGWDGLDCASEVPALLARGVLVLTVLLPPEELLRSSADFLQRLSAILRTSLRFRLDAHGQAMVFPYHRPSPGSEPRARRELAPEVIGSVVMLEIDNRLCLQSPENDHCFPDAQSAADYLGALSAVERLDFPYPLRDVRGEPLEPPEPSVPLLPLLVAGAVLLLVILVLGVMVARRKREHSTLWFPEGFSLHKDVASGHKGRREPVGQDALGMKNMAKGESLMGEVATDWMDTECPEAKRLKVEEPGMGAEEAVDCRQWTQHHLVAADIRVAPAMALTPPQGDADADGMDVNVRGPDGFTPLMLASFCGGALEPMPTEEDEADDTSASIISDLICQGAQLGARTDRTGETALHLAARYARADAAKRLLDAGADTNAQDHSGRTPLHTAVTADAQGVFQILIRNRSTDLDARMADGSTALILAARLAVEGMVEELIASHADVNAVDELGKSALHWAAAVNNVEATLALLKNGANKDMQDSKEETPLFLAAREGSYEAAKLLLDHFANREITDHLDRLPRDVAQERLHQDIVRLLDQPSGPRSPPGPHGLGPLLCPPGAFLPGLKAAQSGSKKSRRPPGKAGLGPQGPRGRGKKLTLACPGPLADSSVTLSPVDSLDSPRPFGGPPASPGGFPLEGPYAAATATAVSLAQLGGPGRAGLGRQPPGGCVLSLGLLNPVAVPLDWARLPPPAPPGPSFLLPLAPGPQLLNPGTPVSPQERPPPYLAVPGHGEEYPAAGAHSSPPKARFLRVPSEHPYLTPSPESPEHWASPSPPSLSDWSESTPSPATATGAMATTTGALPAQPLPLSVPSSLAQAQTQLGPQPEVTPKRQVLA

[20] = small-molecule microarray binders of probe aEGFR, primary screen, biochemical, biotinylated probe, 635/667 nm fluorescence (AID 1097); details: higher = more signal;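 note: probe is a biotinylated anti-EGFR antibody binding compounds printed on slides; score combines fluorescence near 667 nm and signal to noise of each spot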

Compound | composite z-score [1] | composite z-score [2] | composite z-score [3] | composite z-score [4] | composite z-score [5] | composite z-score [6] | composite z-score [7] | z-score [8] | composite z-score [9] | composite z-score [10] | composite z-score [11] | z-score [12] | z-score [13] | z-score [14] | composite z-score [15] | z-score [16] | composite z-score [17] | composite z-score [18] | composite z-score [19] | composite z-score [20]
CC(C)c1ccc(NN2C(C(O)c3cccc(O)c3)C=CC3C(=O)N(c4ccccc4)C(=O)C32)cc1 (stereo not given) | 0.0067 | 0.422 | 0.0864 | 0.618 | 1.57 | 1.97 | 1.3 | -1.04 (inactive) | 1.33 | 0.122 | 1.46 | 1.18 (inactive) | -0.653 (inactive) | 0.697 (inactive) | 3.62 | -0.416 (inactive) | 0.234 | 0.527 | 1.06 | -0.0053
[N-]=[N+]=NCc1ccccc1[C@H]1OC(c2ccc(OCCCO)cc2)=N[C@@]1(CCS(=O)(=O)c1ccccc1)C(=O)N1CCOCC1 | 0.476 | 0.525 | 0.221 | 1.03 | 1.63 | 2.18 | 1.16 | 0.51 (inactive) | 1.86 | -0.0391 | 1.27 | 0.0373 (inactive) | 0.553 (inactive) | 2.23 (inactive) | 3.65 | 0.151 (inactive) | 0.663 | 0.346 | 1.1 | 0.302
O=c1cccc(C=Cc2ccccc2)o1 | 0.236 | -0.609 | -0.144 | -0.0239 | -1.03 | -0.458 | -0.0882 | 0.242 (inactive) | -0.369 | -0.0994 | -0.127 | -0.411 (inactive) | -1.06 (inactive) | 1.14 (inactive) | -0.756 | 0.573 (inactive) | -0.214 | 0.104 | -1.13 | -0.142
COC(=O)[C@@]1(Cc2ccc(OC)cc2)[C@H]2c3cc(C(=O)N4CCCC4)n(Cc4cc(F)cc5c4OCOC5)c3C[C@H]2CN1C(=O)c1ccccc1 | 0.152 | -0.0429 | 0.275 | 0.535 | 1.74 | 2.29 | 1.28 | 1.61 (inactive) | 0.83 | 1.14 | -0.829 | -0.0795 (inactive) | -0.87 (inactive) | 0 (inactive) | 3.27 | -1.28 (inactive) | 0.499 | -0.307 | 0.77 | 0.241
NC(=O)NCC#Cc1ccc2c(c1)[C@]1(C(=O)N2)[C@H](C(=O)N2CCCCCCC2)[C@H]2C(=O)O[C@H](c3ccccc3)[C@H](c3ccccc3)N2[C@@H]1c1ccc(OCCO)cc1 | 3.14 | 0.756 | 0.326 | 0.904 | 0.481 | 0.463 | 0.292 | 0.832 (inactive) | 3.05 | 3.7 | 1.43 | 1.65 (inactive) | 0.562 (inactive) | 4.58 (inactive) | 2.06 | -0.219 (inactive) | 1.63 | 1.47 | 1.02 | 0.864
CCOC(=O)C[C@H]1[C@H](OC(=O)Cc2ccc3c(c2)OCO3)[C@@H](NC(=O)C2CCCCC2)c2cc(OCCCO)ccc2N1C(=O)Cc1ccc(OC)cc1 | -0.397 | 0.0664 | -0.048 | 0.145 | 1.17 | -0.054 | 0.86 | -2.5 (inactive) | 0.364 | 0.0515 | 1.19 | -1.74 (inactive) | -0.38 (inactive) | -0.558 (inactive) | 1.89 | 1.21 (inactive) | -0.0313 | 0.509 | 0.892 | -0.0234
COc1c(C)cc(-c2cc3c(c(-c4ccc(Oc5ccccc5)cc4)n2)[Si](C(C)C)(C(C)C)OC3)cc1C | -0.128 | -0.0685 | -0.147 | -0.114 | 0.104 | -0.0614 | -1.06 | 0.643 (inactive) | 0.0723 | -0.353 | -0.871 | 1.09 (inactive) | 0.818 (inactive) | 2.03 (inactive) | 0.0255 | -1.38 (inactive) | -0.0528 | 0.104 | -0.386 | -0.0947
COCCOC(=O)N1C(=O)[C@@]2(c3ccccc31)[C@H](C(=O)NC[C@H](O)c1ccccc1)[C@H]1C(=O)O[C@H](c3ccccc3)[C@H](c3ccccc3)N1[C@@H]2c1ccc(OCCO)cc1 | -0.242 | 0.591 | -0.113 | 0.36 | 1.38 | 0.977 | 1.08 | -0.31 (inactive) | 0.53 | 0.0283 | 1.54 | 1.98 (inactive) | 1.64 (inactive) | 6.18 (inactive) | 2.85 | 1.77 (inactive) | -0.066 | 1.81 | 1.04 | -0.023
CC(C)NC(=O)[C@@H]1c2ccccc2C(=O)N(Cc2ccccc2Cl)[C@H]1c1ccc(CO)cc1 | 0.717 | 0.337 | -0.145 | -0.277 | -0.387 | 1.49 | 1.39 | -1.84 (inactive) | -0.216 | -0.137 | 1.4 | 0.759 (inactive) | 0.247 (inactive) | 0.173 (inactive) | 1.8 | 1.19 (inactive) | -0.053 | -0.384 | 0.143 | -0.287
O=C1OCC=C[C@H]2OC34C=CCN(c5ccc(Cl)cc5)C(=O)[C@H]3N(CCCCCCO)C(=O)[C@@H]4[C@@H]12 (stereo not given in full) | 1.06 | -0.793 | -0.163 | -0.688 | -0.737 | 2.26 | 1.53 | 1.16 (inactive) | -0.455 | -0.271 | -1.01 | -0.88 (inactive) | -1.63 (inactive) | -0.787 (inactive) | 1.92 | 0.437 (inactive) | -0.0936 | -1.51 | -0.464 | -0.273
COc1ccc(CCNC(=O)[C@@]2(c3ccc([N+](=O)[O-])cc3)CC(=O)N(CC34CC5CC(CC(C5)C3)C4)[C@@H]2c2ccc(CO)cc2)cc1 | 0.281 | 0.441 | -0.0039 | 0.268 | 1.14 | 1.22 | 1.15 | -0.0918 (inactive) | 0.298 | 0.0848 | 1.37 | 0.719 (inactive) | -0.063 (inactive) | 6.65 (inactive) | 2.11 | -0.108 (inactive) | 0.257 | 0.71 | 1.16 | 0.544
